The values that follow come from PubChem BioAssay (Tox21).

A short description of assay [1]: qHTS assay to identify small molecule antagonists of the sonic hedgehog signaling (Shh) pathway (AID 1259369). Further: nearly all actives have a fitted effect of over 45% in size. Further: potency means the concentration at half of the fitted maximal effect. A digest of the protocol: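 Read-out is luminescence from a firefly luciferase gene controlled by the Gli1 response element, in 3T3Gli1-Luc cells pre-incubated 4hr then exposed to compounds and conditioned medium for 24hr.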
Assay [2] in a line: qHTS assay to identify small molecule agonists of the androgen receptor (AR) signaling pathway in the presence of an antagonist - cell viability counter screen (AID 1259379; active means well fitted curve in the direction sought with a large enough effect in the repeat runs; an effect the other way counts as inactive or inconclusive;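 further: MDA-kb2 human breast cancer cells carrying an MMTV luciferase reporter; series mostly up to about 92 µM; nearly all actives have a fitted effect of over 25% in size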). Summed up:
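Each compound was tested at 15 concentrations on MDA-kb2 cells in the presence of 3.0uM nilutamide. Viability was measured by CellTiter-Fluor fluorescence after a 16 hr incubation at 37C in a CO2-free atmosphere.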
On the technique in general: qHTS replaces the single test concentration by a dilution series.

Assay [3] can be described thus: qHTS assay to identify small molecule agonists of the estrogen receptor beta (ER-beta) signaling pathway - cell viability counter screen (AID 1259380; active means well fitted curve in the direction sought with a large enough effect in the repeat runs; an effect the other way counts as inactive or inconclusive; further: nearly all actives have a fitted effect of over 30% in size; further: potency means the concentration at half of the fitted maximal effect). A digest of the protocol:
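Compounds dissolved in DMSO were pin-transferred onto ER-beta-UAS-bla HEK293T cells that had settled 6 hr, and exposure ran 16 hr at 37C. Following the reporter read, CellTiter-Glo luminescence after 30 min at room temperature indicated cytotoxicity.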

In assay [4] the target is Androgen receptor (Homo sapiens) (UniProt P10275). Nature of the assay: qHTS assay to identify small molecule agonists of the androgen receptor (AR) signaling pathway in the presence of an antagonist (AID 1259381). Further: nearly all actives have a fitted effect of over 15% in size. Further: potency means the concentration at half of the fitted maximal effect. A digest of the protocol: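 Plated MDA-kb2 cells (3,000/well) were pre-incubated 5hr, given nilutamide (3.0uM final) or buffer, then dosed with compounds in DMSO at 15 concentrations. Luciferase activity was quantified by luminescence after 16hr at 37C.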
Sequence of Androgen receptor (Homo sapiens) (P10275 whole entry, looked up): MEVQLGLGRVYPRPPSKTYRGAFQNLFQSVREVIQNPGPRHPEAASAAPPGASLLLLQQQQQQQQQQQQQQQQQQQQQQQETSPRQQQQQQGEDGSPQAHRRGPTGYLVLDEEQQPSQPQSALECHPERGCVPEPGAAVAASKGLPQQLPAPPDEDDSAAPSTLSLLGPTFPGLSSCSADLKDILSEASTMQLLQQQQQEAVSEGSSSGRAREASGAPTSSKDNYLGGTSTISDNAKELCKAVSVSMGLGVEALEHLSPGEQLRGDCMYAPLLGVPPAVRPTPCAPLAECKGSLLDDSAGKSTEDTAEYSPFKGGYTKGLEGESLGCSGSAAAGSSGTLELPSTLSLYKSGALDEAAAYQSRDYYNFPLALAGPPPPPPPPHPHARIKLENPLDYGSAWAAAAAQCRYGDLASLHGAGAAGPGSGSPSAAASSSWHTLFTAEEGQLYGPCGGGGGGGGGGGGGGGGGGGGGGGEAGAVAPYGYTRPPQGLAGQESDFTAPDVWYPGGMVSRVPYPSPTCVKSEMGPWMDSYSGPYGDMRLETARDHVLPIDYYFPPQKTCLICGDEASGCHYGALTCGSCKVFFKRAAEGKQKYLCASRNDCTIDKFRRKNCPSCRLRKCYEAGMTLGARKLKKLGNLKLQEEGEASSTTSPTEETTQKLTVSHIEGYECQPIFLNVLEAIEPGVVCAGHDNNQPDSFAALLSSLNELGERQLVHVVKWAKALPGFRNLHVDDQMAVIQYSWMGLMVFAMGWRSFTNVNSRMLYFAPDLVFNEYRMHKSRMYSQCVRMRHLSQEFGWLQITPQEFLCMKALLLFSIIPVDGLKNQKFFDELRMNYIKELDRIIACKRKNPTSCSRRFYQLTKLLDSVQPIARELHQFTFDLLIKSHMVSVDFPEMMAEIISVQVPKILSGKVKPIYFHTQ

Assay [5] is described as follows: qHTS assay to identify small molecule antagonists of the estrogen receptor beta (ER-beta) signaling pathway - cell viability counter screen (AID 1259382; active means well fitted curve in the direction sought with a large enough effect in the repeat runs; an effect the other way counts as inactive or inconclusive;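 further: HEK293T cells carrying ER-beta-UAS-bla reporter stimulated with estradiol; series mostly up to about 92 µM; nearly all actives have a fitted effect of over 55% in size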). Summed up:
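CellTiter-Glo ATP luminescence measured after the LiveBLAzer read in the same wells; ER-beta-UAS-bla HEK293T cells, 16 hr compound treatment with 1nM 17-beta-estradiol agonist at 37C, 5% CO2.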

In assay [6] the target is Estrogen receptor (Homo sapiens) (UniProt P03372). Nature of the assay: qHTS assay to identify small molecule agonists of the estrogen receptor alpha (ER-alpha) signaling pathway in the presence of an antagonist (AID 1259383). Further: nearly all actives have a fitted effect of over 15% in size. Further: potency means the concentration at half of the fitted maximal effect. On activation: top concentration of the series differs between compounds. A digest of the protocol: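 Luminescent ERE-luciferase reporter, VM7Luc4E2 cells (endogenous ER-alpha); 10.0nM ICI-182,780 final; 15-point compound titration; 22hr at 37C; ONE-Glo, 30min RT.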
Sequence of Estrogen receptor (Homo sapiens) (P03372 whole entry, looked up): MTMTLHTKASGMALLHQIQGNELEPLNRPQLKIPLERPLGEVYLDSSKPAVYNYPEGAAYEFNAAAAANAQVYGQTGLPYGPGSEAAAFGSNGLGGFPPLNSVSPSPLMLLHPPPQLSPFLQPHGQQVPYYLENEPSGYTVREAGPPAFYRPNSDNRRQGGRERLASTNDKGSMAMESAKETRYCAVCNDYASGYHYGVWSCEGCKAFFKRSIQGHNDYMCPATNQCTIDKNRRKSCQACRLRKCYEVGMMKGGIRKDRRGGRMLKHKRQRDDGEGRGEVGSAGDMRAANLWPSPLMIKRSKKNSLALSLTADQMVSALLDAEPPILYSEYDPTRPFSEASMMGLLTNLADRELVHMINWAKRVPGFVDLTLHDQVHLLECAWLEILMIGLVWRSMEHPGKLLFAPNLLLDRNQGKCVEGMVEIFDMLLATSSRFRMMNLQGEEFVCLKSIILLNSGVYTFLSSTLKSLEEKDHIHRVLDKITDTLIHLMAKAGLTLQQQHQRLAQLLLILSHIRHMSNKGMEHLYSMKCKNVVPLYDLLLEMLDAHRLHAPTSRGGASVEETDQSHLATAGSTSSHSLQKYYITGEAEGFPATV

For assay [7], the target named is Thyrotropin receptor (Homo sapiens) (UniProt P16473). As to the kind of experiment: qHTS assay to identify small molecule antagonists of the thyroid stimulating hormone receptor (TSHR) signaling pathway (AID 1259385). Further: nearly all actives have a fitted effect of over 20% in size. A digest of the protocol: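 Antagonist mode: compound-treated TSHR-expressing HEK293 cells were stimulated with 1.5 ng/mL TSH (final) in presence of Ro20-1724 for 30 min at RT. HTRF cAMP detection after 1 h; each compound tested at 15 concentrations, triplicate.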
Sequence of Thyrotropin receptor (Homo sapiens) (P16473 whole entry, looked up): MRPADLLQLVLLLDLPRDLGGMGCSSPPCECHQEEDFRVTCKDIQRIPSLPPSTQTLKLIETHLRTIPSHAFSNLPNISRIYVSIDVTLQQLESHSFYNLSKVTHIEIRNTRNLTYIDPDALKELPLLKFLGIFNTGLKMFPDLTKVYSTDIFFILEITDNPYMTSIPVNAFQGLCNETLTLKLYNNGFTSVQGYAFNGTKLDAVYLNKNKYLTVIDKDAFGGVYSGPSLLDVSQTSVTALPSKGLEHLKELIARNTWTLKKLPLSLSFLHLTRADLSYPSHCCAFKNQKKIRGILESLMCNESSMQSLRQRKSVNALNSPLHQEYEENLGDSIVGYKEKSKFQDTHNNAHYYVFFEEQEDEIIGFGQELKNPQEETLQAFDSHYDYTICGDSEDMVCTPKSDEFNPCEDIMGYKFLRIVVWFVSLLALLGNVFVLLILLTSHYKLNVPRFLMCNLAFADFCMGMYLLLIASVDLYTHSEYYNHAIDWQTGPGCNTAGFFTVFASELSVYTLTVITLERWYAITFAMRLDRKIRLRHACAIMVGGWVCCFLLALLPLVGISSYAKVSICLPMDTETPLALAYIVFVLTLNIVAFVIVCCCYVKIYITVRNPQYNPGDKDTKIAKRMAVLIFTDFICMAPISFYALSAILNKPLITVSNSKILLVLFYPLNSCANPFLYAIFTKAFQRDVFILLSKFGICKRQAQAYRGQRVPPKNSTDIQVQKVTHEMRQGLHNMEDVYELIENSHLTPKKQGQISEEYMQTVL

A short description of assay [8]: qHTS assay to identify small molecule agonists or antagonists of the thyroid stimulating hormone receptor (TSHR) signaling pathway - wild type cell line counter screen (AID 1259384). A digest of the protocol:
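Counter screen in untransfected Hek293: compounds (15-point titration, triplicate) plus phosphodiesterase inhibitor Ro20-1724 added after 18 h plating; 30 min RT. Intracellular cAMP via competitive d2/cryptate immunoassay, 1 h incubation.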

The target of assay [9] is Estrogen receptor beta (Homo sapiens) (UniProt Q92731). Nature of the assay: qHTS assay to identify small molecule agonists of the estrogen receptor beta (ER-beta) signaling pathway (AID 1259377; active means well fitted activation curve with a large enough effect in the signal ratio in the repeat runs, not every such curve was filed as active; the % refers to the signal ratio). Summed up:
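Read-out: beta-lactamase FRET fluorescence. Cell line: ER-beta-UAS-bla HEK293T in 2% charcoal-stripped FBS. Exposure: 16 hr at 37C. Substrate step: 2 h at room temperature.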

Assay [10] shares this target. As to the kind of experiment: qHTS assay to identify small molecule antagonists of the estrogen receptor beta (ER-beta) signaling pathway (AID 1259378; active means well fitted inhibition curve with a large enough effect in the signal ratio in the repeat runs, not every such curve was filed as active; the % refers to the signal ratio). A digest of the protocol: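 Antagonist mode: compounds added to beta-lactamase reporter HEK293T ER-beta-UAS cells stimulated with E2 (1nM final), 16 hr at 37C. LiveBLAzer B/G FRET substrate, 2 hours room temperature, fluorescence read-out.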

Inconclusive results are not listed. The source holds several records for some structures; these can differ, active in one and inactive in another. Active and inactive are the calls of the source. Unless noted, the call rests on the fitted dose curve.
On the % scale 0 is the no-effect control and ±100 the full control effect.

Sequence of Estrogen receptor beta (Homo sapiens) (Q92731 whole entry, looked up): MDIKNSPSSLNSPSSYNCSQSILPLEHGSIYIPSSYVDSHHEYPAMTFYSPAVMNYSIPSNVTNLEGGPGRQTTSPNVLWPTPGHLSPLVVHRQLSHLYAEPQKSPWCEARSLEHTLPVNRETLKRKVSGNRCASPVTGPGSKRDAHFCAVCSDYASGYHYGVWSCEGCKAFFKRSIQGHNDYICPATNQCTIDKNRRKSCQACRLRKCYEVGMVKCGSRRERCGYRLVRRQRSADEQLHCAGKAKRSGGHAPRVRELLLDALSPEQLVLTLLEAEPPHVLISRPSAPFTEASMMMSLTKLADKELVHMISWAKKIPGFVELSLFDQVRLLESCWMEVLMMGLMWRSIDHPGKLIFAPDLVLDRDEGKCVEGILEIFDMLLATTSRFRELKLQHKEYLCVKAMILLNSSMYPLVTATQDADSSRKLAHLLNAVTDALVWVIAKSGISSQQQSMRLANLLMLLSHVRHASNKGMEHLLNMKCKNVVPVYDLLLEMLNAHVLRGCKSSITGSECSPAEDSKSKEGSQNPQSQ

Take `CCOC(=O)NC(C)(C)Cc1ccc(Cl)cc1`: the Potency entry in assay [1], in assay [2], in assay [3], in [4], in assay [5] and in assay [6] was “inactive” throughout.
In the case of `COP(=O)(O)OC`, the Potency result in [1], in [2], in [3], in assay [4], in [5] and in assay [6] was “inactive” in each case. In addition, the molecule was called inactive in [7].
Take `COc1cccc([C@@]2(O)CCCC[C@@H]2CN(C)C)c1`: the Potency result in assay [1], in assay [2], in [3], in assay [4], in assay [5] and in assay [6] was “inactive” throughout. For the same molecule, the molecule was classed as inactive in assay [8].
As to `O=[N+]([O-])c1cccc(CCl)c1`, the Potency entry in assay [1], in assay [2] and in assay [3] was “inactive” throughout.
For `Oc1ccc2c3c1O[C@H]1[C@@H](O)C=C[C@H]4[C@@H](C2)NCC[C@@]341`, the Potency in assay [1] is 1.99 µM (active). Further, the Potency result in [9], in [2] and in assay [3] was “inactive” throughout. Also, the result in [8] was inactive.
For `CCOP(=S)(OCC)SCCl`, the Potency entry in [1], in [2], in [3], in assay [4], in [5] and in assay [6] was “inactive” in each case. In assay [8], the outcome was inactive.
As to `O=CCCl`, the Potency entry in assay [1], in assay [2], in [5] and in assay [6] was “inactive” in each case. Also, the outcome in [10], in assay [8] and in [7] was inactive.
As to `COc1ccc2c(C(=O)c3ccc(Cl)cc3)c(C)n(CC(=O)O)c2c1`, the Potency result in assay [1], in assay [9], in [2], in assay [3] and in assay [5] was “inactive” throughout.
On to `CCOC(=O)Nc1cccc(OC(=O)Nc2ccccc2)c1`, for which the Potency entry in assay [1], in assay [2], in assay [3] and in assay [5] was “inactive” in each case. Moreover, the molecule was called inactive in [10], in [8] and in assay [7]. For the same molecule, in [6], the Potency was 12.2 µM (active).
As to `CCC1(c2ccccc2)C(=O)N(COC)C(=O)N(COC)C1=O`, the Potency entry in assay [1], in assay [2], in assay [3], in assay [4] and in assay [5] was “inactive” in each case. Further, the call in [8] and in assay [7] was inactive.
On to `O=C(O)C(F)(F)C(F)(F)C(F)(F)C(F)(F)C(F)(F)C(F)(F)F`, for which the Potency entry in assay [1], in assay [9] and in [2] was “inactive” in each case. For the same molecule, in [3], the Potency is 54.5 µM (active). Moreover, the molecule was classed as inactive in [8] and in [7].
In the case of `COc1cc(CC(C)N)cc(OC)c1OC` (stereo not drawn), the Potency result in assay [1], in [9], in assay [2], in assay [3], in [5] and in assay [6] was “inactive” throughout. For the same molecule, in [8], the call was inactive.
Consider `CCOC(=O)CC(SP(=S)(OC)OC)C(=O)OCC` (stereo not drawn), for which the Potency result in assay [1], in assay [2], in assay [3] and in assay [6] was “inactive” each time. For the same molecule, the Potency in [4] is 27.3 µM (active) and inactive. Moreover, in assay [8], the molecule was classed as inactive.
Regarding `C=C(Cl)CCl`, the Potency result in assay [1], in [9], in assay [2], in [3], in assay [5] and in assay [6] was “inactive” throughout. Also, the result in assay [8] and in [7] was inactive.
As to `N=C(N)[Se]`, the Potency result in assay [1], in assay [2], in assay [5] and in [6] was “inactive” in each case. Moreover, the call in assay [10], in assay [8] and in assay [7] was inactive.
Regarding `Cc1ccc(S(=O)(=O)N[C@@H](CCCCN)C(=O)CCl)cc1`, the Potency result in assay [1], in assay [9], in assay [2], in assay [3], in assay [4] and in assay [5] was “inactive” throughout. In assay [6], the Potency result is “inactive”. For the same molecule, the molecule was called inactive in assay [8] and in [7].
As to `CNC(=O)O/N=C(/CSC)C(C)(C)C`, the Potency result in assay [1], in assay [2], in assay [3], in [4] and in assay [6] was “inactive” throughout. The call in assay [8] and in assay [7] was inactive.
Consider `NC1(c2ccccc2)CCCCC1`, for which the Potency result in assay [1], in assay [9], in assay [2], in assay [3] and in assay [6] was “inactive” throughout. The outcome in assay [8] and in assay [7] was inactive.
Regarding `BrCc1ccc(Br)cc1`, the Potency result in [1], in [2], in [3], in [4], in assay [5] and in assay [6] was “inactive” in each case. For the same molecule, the molecule was called inactive in assay [8].
Consider `CCCCCCCCSC(=O)Oc1cc(Cl)nnc1-c1ccccc1`, for which the Potency entry in [1], in [2], in assay [3], in [5] and in [6] was “inactive” throughout.
For `CCCCS(=O)(=O)Cl`, the Potency entry in assay [1], in [2], in assay [3] and in assay [5] was “inactive” throughout. Moreover, the call in assay [7] was inactive.
In the case of `C(COCC1CO1)OCC1CO1` (stereo not drawn), in assay [1], the Potency was 34.4 µM (active). The Potency entry in assay [2], in assay [3], in [5] and in assay [6] was “inactive” in each case. Besides, the molecule was called inactive in assay [8] and in [7].
In the case of `CCN[C@@H](C)Cc1cccc(C(F)(F)F)c1`, the Potency entry in assay [1], in assay [2], in [3], in assay [5] and in assay [6] was “inactive” throughout. The molecule was called inactive in [8] and in assay [7].
`O=c1[nH]c2ccccc2o1`: the Potency result in [1], in [2], in [3] and in [5] was “inactive” in each case. In addition, the call in assay [8] and in assay [7] was inactive.
On to `CCCCCCC(=O)CCCCCC/C=C/C[C@@H](O)[C@H](O)[C@@](N)(CO)C(=O)O`, for which the activity change, negative = inhibition is 34.1% [at 19 µM] (inactive) in assay [1] and -2.59% [at 19 µM] (inactive) in assay [7]. The figures for the activity change, negative = cytotoxicity in assay [2], in assay [3] and in assay [5] were 2.63% [at 19 µM] (inactive), -0.265% [at 19 µM] (inactive) and 5.36% [at 19 µM] (inactive), respectively. The activation in assay [6] is -1.01% [at 19 µM] (inactive). The cAMP activity change in [8] is 0.106% [at 18.9 µM] (inactive).
Turning to `O=C(CCl)NCO`, the Potency result in assay [1], in [2], in assay [3], in assay [5] and in [6] was “inactive” each time. Also, the call in assay [8] and in assay [7] was inactive.
Consider `CCN(CC)CCOC(=O)C(O)(c1ccccc1)c1ccccc1`, for which the Potency result in [1], in [2], in assay [3], in assay [5] and in [6] was “inactive” in each case. The call in [8] and in assay [7] was inactive.
Consider `CCOP(=O)(CN(CCO)CCO)OCC`, for which the Potency entry in assay [1], in assay [2], in [3] and in [6] was “inactive” in each case. For the same molecule, in [8], the result was inactive.
On to `O=P(O)(O)c1ccccc1`, for which the Potency entry in assay [1], in [2], in assay [3], in assay [5] and in assay [6] was “inactive” throughout. The molecule was classed as inactive in [8].
As to `CCCN1CCC[C@@H]2Cc3nc(N)ncc3C[C@H]21`, the Potency result in assay [1], in assay [2], in assay [3], in assay [5] and in assay [6] was “inactive” in each case. In addition, the call in [8] and in assay [7] was inactive.
For `CC(Cl)(Cl)Cl`, the Potency entry in assay [1], in [2], in [3] and in assay [5] was “inactive” in each case. Moreover, the molecule was classed as inactive in assay [8] and in assay [7].
With `C[C@@H](N)[C@@H](O)c1ccccc1`, the Potency result in [1], in assay [2], in assay [3] and in assay [5] was “inactive” throughout. Besides, the result in assay [8] and in [7] was inactive.
Take `CN1COCN(Cc2cnc(Cl)s2)/C1=N\[N+](=O)[O-]`: the Potency entry in assay [1], in assay [2], in [3] and in [5] was “inactive” throughout. In [8], the result was inactive.
For the molecule `CCN1CCCC1CNC(=O)C(O)(c1ccccc1)c1ccccc1` (stereo not drawn), the Potency result in assay [1], in assay [2], in assay [3] and in assay [5] was “inactive” each time. Moreover, the call in assay [8] and in assay [7] was inactive.
